Test results reported in the supplement of paper PMC10849652.
About 8,800 targets were measured; listed, in parts, are those with a hit and a random draw of the rest. About 0.5% of all pairs of compound and target were hits. A number with no mark means an inactive call.

How the values were obtained:
Assay in all cases: log2 fold change, soluble protein after heating vs DMSO (PISA); higher = thermal stabilisation; K562 lysate, 10 uM; active = over 0.2 and 3.5 SD of the protein, either way, in both replicates (recomputed)
[1] = compound: Cc1cn(-c2cc(NC(=O)c3ccc(C)c(Nc4nccc(-c5cccnc5)n4)c3)cc(C(F)(F)F)c2)cn1 [nilotinib]
In short: (§1)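 To prepare the extract, K562 pellets were dounce-homogenised in PBS pH 7.4 with 1 mM MgCl2, giving crude material at 1 mg/mL protein. This was treated with 10 μM compound for 30 min, then heated in aliquots for 3 min over 48°C-58°C before pooling and addition of NP-40 to 0.5% at 4°C. Centrifugation at 21,000xg for 90 min left soluble protein in the supernatant, which TMTpro 16plex LC-MS/MS quantified with equalised channel sums. Results are log-two fold changes in thermal stability compared with solvent controls, from duplicates.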

[2] = compound: Cc1nc(Nc2n[nH]c3c2CN(C(=O)N[C@H](CN(C)C)c2ccccc2)C3(C)C)c2sccc2n1
In short: as §1

[3] = compound: Cc1nc(Nc2ncc(C(=O)Nc3c(C)cccc3Cl)s2)cc(N2CCN(CCO)CC2)n1 [dasatinib]
In short: as §1

[4] = compound: Cc1ncc(-c2ccnc(Nc3ccc(S(C)(=O)=O)cc3)n2)n1C(C)C
In short: as §1

[5] = compound: Cn1cc(-c2ccc3c(c2)CCN3C(=O)Cc2cccc(C(F)(F)F)c2)c2c(N)ncnc21
In short: as §1

[6] = compound: Cn1cc(CNCC2CCN(c3ncc(C(=O)NO)cn3)CC2)c2ccccc21 [quisinostat]
In short: as §1

[7] = compound: Cn1cncc1[C@@](N)(c1ccc(Cl)cc1)c1ccc2c(c1)c(-c1cccc(Cl)c1)cc(=O)n2C [tipifarnib]
In short: as §1

[8] = compound: NC(=O)Nc1cc(-c2cccc(F)c2)sc1C(=O)N[C@H]1CCCNC1
In short: as §1

[9] = compound: NC(=O)c1cnc(N[C@@H]2CCCC[C@@H]2N)nc1Nc1cccc(-n2nccn2)c1
In short: as §1

[10] = compound: NC1(c2ccc(-c3nc4ccn5c(=O)[nH]nc5c4cc3-c3ccccc3)cc2)CCC1
In short: as §1

Chain of UniProt P67775 (P67775 whole entry, looked up): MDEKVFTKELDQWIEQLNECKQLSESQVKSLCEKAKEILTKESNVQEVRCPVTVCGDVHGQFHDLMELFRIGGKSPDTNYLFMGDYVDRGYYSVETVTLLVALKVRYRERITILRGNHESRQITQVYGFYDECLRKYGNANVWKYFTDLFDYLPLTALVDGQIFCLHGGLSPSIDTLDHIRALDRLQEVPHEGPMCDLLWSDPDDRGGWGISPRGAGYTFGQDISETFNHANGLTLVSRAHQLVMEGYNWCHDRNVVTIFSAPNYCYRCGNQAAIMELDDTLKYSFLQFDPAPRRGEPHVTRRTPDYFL
Chain of UniProt Q13492 (Q13492 whole entry, looked up): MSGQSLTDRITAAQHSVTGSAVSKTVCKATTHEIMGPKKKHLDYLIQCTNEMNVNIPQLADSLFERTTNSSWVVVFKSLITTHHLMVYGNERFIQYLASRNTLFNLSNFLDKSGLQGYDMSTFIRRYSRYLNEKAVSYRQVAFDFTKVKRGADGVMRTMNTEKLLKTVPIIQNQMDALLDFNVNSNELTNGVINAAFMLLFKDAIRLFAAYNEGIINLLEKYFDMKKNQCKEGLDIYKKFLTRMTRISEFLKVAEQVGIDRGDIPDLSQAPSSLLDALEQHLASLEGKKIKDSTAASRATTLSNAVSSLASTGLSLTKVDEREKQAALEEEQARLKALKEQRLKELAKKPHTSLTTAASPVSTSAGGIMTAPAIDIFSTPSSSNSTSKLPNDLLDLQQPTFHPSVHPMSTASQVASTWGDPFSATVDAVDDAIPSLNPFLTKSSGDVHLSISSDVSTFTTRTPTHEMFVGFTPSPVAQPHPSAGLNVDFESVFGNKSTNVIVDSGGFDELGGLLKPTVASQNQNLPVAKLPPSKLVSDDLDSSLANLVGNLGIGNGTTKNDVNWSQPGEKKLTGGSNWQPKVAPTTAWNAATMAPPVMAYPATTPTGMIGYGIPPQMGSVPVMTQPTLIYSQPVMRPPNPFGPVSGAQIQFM
Chain of UniProt O95336 (O95336 whole entry, looked up): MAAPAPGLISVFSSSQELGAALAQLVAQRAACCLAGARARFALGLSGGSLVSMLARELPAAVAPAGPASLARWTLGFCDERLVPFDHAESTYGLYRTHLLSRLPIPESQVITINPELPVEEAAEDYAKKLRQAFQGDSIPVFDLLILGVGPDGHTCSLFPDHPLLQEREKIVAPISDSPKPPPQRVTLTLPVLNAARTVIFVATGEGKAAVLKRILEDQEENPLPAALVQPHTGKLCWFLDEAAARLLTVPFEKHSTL
Chain of UniProt P28340 (P28340 whole entry, looked up): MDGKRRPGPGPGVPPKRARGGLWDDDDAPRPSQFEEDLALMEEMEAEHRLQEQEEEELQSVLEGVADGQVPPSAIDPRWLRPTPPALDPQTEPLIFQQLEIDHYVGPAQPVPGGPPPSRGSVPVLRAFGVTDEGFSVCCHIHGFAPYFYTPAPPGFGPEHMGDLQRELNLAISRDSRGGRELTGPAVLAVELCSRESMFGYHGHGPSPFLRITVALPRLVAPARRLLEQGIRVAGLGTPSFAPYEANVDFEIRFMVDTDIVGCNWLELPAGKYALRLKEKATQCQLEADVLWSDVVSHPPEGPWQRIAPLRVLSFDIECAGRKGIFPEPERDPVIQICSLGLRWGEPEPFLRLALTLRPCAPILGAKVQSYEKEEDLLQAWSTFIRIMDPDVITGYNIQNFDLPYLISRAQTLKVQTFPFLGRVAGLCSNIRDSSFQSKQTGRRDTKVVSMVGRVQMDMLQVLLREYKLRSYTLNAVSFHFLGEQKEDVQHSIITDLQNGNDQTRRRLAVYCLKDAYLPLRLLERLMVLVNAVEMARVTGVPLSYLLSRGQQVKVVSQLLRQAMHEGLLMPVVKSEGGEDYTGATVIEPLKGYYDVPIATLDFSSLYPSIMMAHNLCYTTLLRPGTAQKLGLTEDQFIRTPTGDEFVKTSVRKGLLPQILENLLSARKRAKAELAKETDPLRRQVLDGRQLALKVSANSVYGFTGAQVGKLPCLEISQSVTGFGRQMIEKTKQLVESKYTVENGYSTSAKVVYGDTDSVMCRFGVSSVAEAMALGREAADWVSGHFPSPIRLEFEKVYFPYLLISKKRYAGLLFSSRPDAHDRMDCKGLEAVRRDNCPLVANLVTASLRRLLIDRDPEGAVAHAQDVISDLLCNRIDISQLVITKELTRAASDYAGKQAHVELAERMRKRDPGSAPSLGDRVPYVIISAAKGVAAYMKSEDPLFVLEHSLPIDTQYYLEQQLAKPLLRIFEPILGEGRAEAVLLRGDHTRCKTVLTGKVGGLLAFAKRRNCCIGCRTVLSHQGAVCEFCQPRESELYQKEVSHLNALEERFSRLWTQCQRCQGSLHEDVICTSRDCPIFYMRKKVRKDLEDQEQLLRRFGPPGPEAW
Chain of UniProt Q10713 (Q10713 whole entry, looked up): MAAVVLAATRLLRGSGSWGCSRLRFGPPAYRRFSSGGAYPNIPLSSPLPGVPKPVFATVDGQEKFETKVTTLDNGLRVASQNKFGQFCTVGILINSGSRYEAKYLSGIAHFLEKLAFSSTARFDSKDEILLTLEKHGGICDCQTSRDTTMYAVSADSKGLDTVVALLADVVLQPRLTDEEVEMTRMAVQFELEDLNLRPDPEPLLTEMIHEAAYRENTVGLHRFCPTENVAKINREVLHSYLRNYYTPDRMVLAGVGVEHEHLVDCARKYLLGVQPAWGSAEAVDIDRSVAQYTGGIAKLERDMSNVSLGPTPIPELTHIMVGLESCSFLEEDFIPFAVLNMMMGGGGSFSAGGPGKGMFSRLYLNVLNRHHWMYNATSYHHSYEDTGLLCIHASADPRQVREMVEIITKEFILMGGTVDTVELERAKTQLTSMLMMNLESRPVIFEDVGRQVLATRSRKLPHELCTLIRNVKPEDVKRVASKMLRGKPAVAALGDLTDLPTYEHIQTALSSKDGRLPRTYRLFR
Chain of UniProt O43741 (O43741 whole entry, looked up): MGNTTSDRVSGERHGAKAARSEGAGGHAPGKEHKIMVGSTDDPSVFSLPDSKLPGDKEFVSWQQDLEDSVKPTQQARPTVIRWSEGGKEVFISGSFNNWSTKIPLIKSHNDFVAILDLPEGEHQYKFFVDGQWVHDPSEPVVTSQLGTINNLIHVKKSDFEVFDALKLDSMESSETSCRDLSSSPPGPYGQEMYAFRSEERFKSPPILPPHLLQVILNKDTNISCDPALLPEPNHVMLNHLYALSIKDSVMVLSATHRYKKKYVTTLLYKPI
Chain of UniProt P05771 (P05771 whole entry, looked up): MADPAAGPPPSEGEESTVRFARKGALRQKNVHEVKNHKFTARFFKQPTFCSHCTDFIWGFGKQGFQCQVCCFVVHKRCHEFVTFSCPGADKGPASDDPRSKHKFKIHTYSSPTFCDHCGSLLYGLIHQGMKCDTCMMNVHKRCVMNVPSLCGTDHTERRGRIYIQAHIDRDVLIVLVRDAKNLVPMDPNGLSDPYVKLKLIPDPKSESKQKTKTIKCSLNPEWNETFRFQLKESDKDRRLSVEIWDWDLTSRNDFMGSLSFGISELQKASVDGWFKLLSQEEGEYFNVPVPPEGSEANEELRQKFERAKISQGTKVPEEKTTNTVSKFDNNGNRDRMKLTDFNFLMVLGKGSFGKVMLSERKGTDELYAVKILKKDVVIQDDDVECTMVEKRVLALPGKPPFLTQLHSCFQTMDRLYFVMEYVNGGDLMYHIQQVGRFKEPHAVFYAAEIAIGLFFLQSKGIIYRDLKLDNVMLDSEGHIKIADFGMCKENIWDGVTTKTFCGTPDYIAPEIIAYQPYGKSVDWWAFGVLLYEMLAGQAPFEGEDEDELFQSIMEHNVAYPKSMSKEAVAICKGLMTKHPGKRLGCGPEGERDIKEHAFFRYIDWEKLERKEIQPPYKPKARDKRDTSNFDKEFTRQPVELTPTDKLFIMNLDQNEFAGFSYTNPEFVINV
Chain of UniProt Q8TD55 (Q8TD55 whole entry, looked up): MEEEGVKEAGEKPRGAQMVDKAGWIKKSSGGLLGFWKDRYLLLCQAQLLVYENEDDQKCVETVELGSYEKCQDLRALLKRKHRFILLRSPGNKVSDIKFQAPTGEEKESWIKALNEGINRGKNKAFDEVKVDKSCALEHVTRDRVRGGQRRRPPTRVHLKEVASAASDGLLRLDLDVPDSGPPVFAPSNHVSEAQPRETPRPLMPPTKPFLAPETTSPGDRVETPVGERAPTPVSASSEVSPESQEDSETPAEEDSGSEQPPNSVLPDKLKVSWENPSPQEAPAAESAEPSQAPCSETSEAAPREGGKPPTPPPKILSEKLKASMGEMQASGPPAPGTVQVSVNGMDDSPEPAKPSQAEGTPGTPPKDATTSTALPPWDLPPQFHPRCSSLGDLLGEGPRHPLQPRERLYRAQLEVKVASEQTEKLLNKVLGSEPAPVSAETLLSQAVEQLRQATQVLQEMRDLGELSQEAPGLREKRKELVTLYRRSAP
Chain of UniProt Q16875 (Q16875 whole entry, looked up): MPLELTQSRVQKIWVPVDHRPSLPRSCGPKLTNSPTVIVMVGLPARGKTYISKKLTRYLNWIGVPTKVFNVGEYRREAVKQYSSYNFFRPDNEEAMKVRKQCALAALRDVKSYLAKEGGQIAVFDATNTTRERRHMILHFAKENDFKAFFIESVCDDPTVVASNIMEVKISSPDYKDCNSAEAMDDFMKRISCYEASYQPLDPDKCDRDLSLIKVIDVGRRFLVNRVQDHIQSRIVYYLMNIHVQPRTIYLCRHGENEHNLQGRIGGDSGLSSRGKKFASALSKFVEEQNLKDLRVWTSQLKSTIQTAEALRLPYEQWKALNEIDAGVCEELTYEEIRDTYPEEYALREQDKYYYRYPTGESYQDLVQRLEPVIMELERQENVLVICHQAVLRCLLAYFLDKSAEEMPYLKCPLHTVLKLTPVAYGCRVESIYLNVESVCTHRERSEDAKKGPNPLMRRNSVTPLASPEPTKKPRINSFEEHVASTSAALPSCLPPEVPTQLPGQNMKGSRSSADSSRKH

Target	log2 fold change [1]	log2 fold change [2]	log2 fold change [3]	log2 fold change [4]	log2 fold change [5]	log2 fold change [6]	log2 fold change [7]	log2 fold change [8]	log2 fold change [9]	log2 fold change [10]
PHKB isoform 3 (UniProt Q93100)	-0.007	0.121	-0.023	0.001	0.008	-0.063	-0.035	0.28 (active)	0.004	-0.058
PLEKHO2 (UniProt Q8TD55)	0.207	-0.237	-0.096	0.118	-0.039	0.062	-0.192	0.068	-0.071	0.873 (active)
PIK3R1 (UniProt P27986)	-0.041	-0.072	-0.024	0.058	0.004	-0.027	0.039	0.042	0.021	0.249
PMPCA (UniProt Q10713)	0.005	0.052	0.672 (active)	0	-0.017	-0.041	0.187	-0.013	-0.009	0.003
PDCD6IP isoform 2 (UniProt Q8WUM4)	-0.018	0.007	-0.042	0.004	0.022	0.002	0.016	-0.001	0.018	0.002
PHKA2 (UniProt P46019)	0.005	0.163	-0.05	0.019	-0.028	-0.148	0.015	0.302 (active)	0.001	-0.037
POC5 (UniProt Q8NA72)	0.01	0.058	-0.159	0.09	-0.081	0.007	0.005	-0.005	-0.128	0.034
PI4KA (UniProt P42356)	-0.025	0.055	-0.098	0.015	0.043	-0.076	-0.031	0.041	0.003	0.019
PRPH isoform 2 (UniProt P41219)	-0.022	0.032	-0.019	-0.024	0.036	0.034	-0.02	-0.027	0.028	0.094
PYCR2 (UniProt Q96C36)	0.03	-0.027	0.011	-0.007	-0.005	0.073	-0.015	-0.021	0.007	0.018
PFKFB3 isoform 4 (UniProt Q16875)	0.018	-0.023	-0.088	-0.021	0.075	-0.012	0.01	-0.025	-0.192	-0.001
PRIM1 (UniProt P49642)	0	-0.011	-0.05	-0.006	0.019	0.014	-0.022	0.028	0.001	-0.031
PDS5A (UniProt Q29RF7)	-0.013	-0.002	-0.081	-0.003	0.008	-0.113	0.001	0.047	0.011	-0.023
PES1 (UniProt O00541)	-0.004	0.006	0.016	-0.034	0.001	-0.067	0.001	0.026	0.015	-0.047
PIP4K2A (UniProt P48426)	0.041	-0.006	0.068	0.141	0.046	-0.001	-0.062	0.039	-0.012	-0.056
PRPF38A (UniProt Q8NAV1)	0.076	0.018	-0.055	-0.088	-0.001	-0.452 (active)	-0.016	0.092	0.003	0.049
PIP4K2B (UniProt P78356)	0.032	0.024	0.151	0.093	0.008	-0.017	-0.007	0	0.002	-0.034
PRKAB2 (UniProt O43741)	0.033	0.203	-0.049	0.106	0.042	-0.031	-0.031	0.14	0.036	0.023
PIP4K2C (UniProt Q8TBX8)	0.169	-0.015	0.047	0.298	0.029	-0.095	-0.012	0.035	0.033	-0.085
PGLS (UniProt O95336)	0.008	-0.021	0.001	0.168	0.022	0.017	-0.013	-0.017	-0.073	0.014
PI4K2A (UniProt Q9BTU6)	0.009	0.03	-0.036	0.207 (active)	-0.024	0.01	-0.064	0.071	0.49 (active)	-0.004
POLD1 (UniProt P28340)	0.029	-0.004	-0.023	-0.011	0.011	0.01	-0.011	0.015	0.006	0.003
PRKCB isoform 2 (UniProt P05771)	-0.014	0.256 (active)	-0.06	-0.093	-0.007	0.017	-0.038	-0.416 (active)	0.181	-0.037
PPOX (UniProt P50336)	0.227	-0.001	0.086	0.054	-0.004	0.129	-0.012	-0.019	-0.008	-0.036
PGGT1B (UniProt P53609)	0.01	-0.005	0.005	-0.03	0.048	0.066	0.208	0.018	-0.037	0.047
PHKG2 (UniProt P15735)	-0.022	0.598 (active)	-0.03	0.046	0.037	-0.069	0.038	0.979 (active)	-0.042	-0.073
PPP2CA (UniProt P67775)	-0.009	0.037	0.017	0.009	0.057	0.185	0.024	-0.093	-0.008	0.023
PICALM (UniProt Q13492)	-0.012	-0.01	-0.036	-0.009	0.001	-0.003	-0.042	-0.018	0.012	0.007
PUF60 (UniProt Q9UHX1)	-0.006	-0.002	-0.025	0.011	-0.017	0.073	0.016	-0.017	-0.001	0.021
